In PubChem BioAssay (NCI) one finds growth data, which are given here for 8 compounds.

Molecules are shown by their SMILES. Compounds without any hit were thinned out: in the full panel of roughly 83,000, 20% have a hit.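 Assay: single dose, 48 h. Readout: percent growth (0 = no net growth; negative = cell death). Active: <10.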 Values without a mark were called inactive. Activity calls are given as the source filed them.

Holding throughout (experiment): NCI-60 one-dose screen, 48 h (100 = growth as untreated, 0 = no growth, -100 = all killed)
The subject of one assay is HCT-15 colon. To be noted: 10 µM unless noted.
A further assay deals with HT29 colon. To be noted: 10 µM unless noted.
For a further assay, the system named is SNB-75 CNS. To be noted: 10 µM unless noted.
The test system of a further assay is SNB-19 CNS. To be noted: 10 µM unless noted.
In another assay the test system is U251 CNS. To be noted: 10 µM unless noted.
The next assay has as its system PC-3 prostate. To be noted: 10 µM unless noted.
A further assay deals with SK-MEL-5 melanoma. The note with it: 10 µM unless noted.
The next assay deals with UACC-62 melanoma. To be noted: 10 µM unless noted.
A further assay deals with LOX IMVI melanoma. To be noted: 10 µM unless noted.
In the next assay the test system is SK-MEL-28 melanoma. The note with it: 10 µM unless noted.
Another assay concerns SK-MEL-2 melanoma. The note with it: 10 µM unless noted.
Another assay has as its system EKVX NSCLC. The note with it: 10 µM.
The subject of another assay is SN12C renal. To be noted: 10 µM unless noted.
A further assay concerns UO-31 renal. To be noted: 10 µM unless noted.
The next assay deals with TK-10 renal. The note with it: 10 µM unless noted.
A further assay has as its system ACHN renal. The note with it: 10 µM unless noted.
For the next assay, the system named is CAKI-1 renal. To be noted: 10 µM unless noted.
For another assay, the system named is CCRF-CEM leukemia. To be noted: 10 µM.
In a further assay the test system is MOLT-4 leukemia. The note with it: 10 µM unless noted.
A further assay has as its system A498 renal. The note with it: 10 µM unless noted.

As for `Oc1ccc2ccccc2c1/C=N\Nc1ccccn1`, the growth with HCT-15 colon was 28.7%; with HT29 colon, 111%; in the assay with SNB-75 CNS it was -7.53% (active); with SNB-19 CNS, 27.8%; in the assay on U251 CNS it was 21.3%; with PC-3 prostate, 45.1%. The growth with SK-MEL-5 melanoma was 13.3%; in the assay with UACC-62 melanoma, 0.907% (active); in the assay on LOX IMVI melanoma, -4.69% (active); with SK-MEL-28 melanoma, 38.9%; in the assay on SK-MEL-2 melanoma it was 19.3%; in the assay on EKVX NSCLC, -6.82% (active). Further, the growth in the assay with SN12C renal was 22.4%; with UO-31 renal, -24.7% (active); in the assay with TK-10 renal, 58.3%; in the assay on ACHN renal, 6.56% (active); with CAKI-1 renal, -26.4% (active); in the assay with CCRF-CEM leukemia it was 8.91% (active). The growth in the assay with MOLT-4 leukemia is 5.28% (active).
For `O=C(/C=C1\C(=O)N(Cc2ccccc2)c2ccccc21)c1ccc(OCCN2CCCCC2)cc1`, the growth in the assay on HCT-15 colon was -49.9% (active); in the assay with HT29 colon it was -58% (active); in the assay with SNB-75 CNS, 78.7%; with SNB-19 CNS it was 88.1%; in the assay on U251 CNS it was 50.7%; in the assay on PC-3 prostate, 56.9%. Further, the growth was 94.9% in the assay on SK-MEL-5 melanoma; 69.5% in the assay with UACC-62 melanoma; -37.2% (active) in the assay with LOX IMVI melanoma; 96.9% in the assay on SK-MEL-28 melanoma; 88.6% with SK-MEL-2 melanoma; 64.2% in the assay with EKVX NSCLC. In addition, the growth with SN12C renal is 0.718% (active); in the assay with UO-31 renal it was -25.9% (active); in the assay with TK-10 renal it was 40.3%; in the assay with ACHN renal, -25.4% (active); in the assay on A498 renal, 68.4%; in the assay with CCRF-CEM leukemia, 1.17% (active). Moreover, the growth with MOLT-4 leukemia is 9.65% (active).
With `CC(=O)c1nn(-c2ccc(C)cc2)cc1C(=O)c1cc2c(ccc3ccccc32)oc1=O`, the growth with HCT-15 colon was 99.3%; in the assay on HT29 colon, 92.4%; in the assay on SNB-75 CNS it was 66.4%; with SNB-19 CNS, 92.6%; in the assay with U251 CNS, 104%; with PC-3 prostate it was 87.9%. Also, the growth is 95.6% with SK-MEL-5 melanoma; 78.3% in the assay on UACC-62 melanoma; 90.5% with LOX IMVI melanoma; 96.7% in the assay on SK-MEL-28 melanoma; 99.7% in the assay with SK-MEL-2 melanoma; 82.3% in the assay with EKVX NSCLC. Moreover, the growth with SN12C renal is 94.3%; in the assay with UO-31 renal, 65.2%; with TK-10 renal, 144%; in the assay with ACHN renal it was 88.1%; in the assay on A498 renal, 124%; in the assay with CCRF-CEM leukemia it was 98.4%. In the assay on MOLT-4 leukemia, the growth was 102%.
Consider `COc1ccc(CN2C(=O)/C(=C\C(=O)c3ccc(OCCN4CCCCC4)cc3)c3ccccc32)cc1`, for which the growth in the assay on HCT-15 colon is 7.62% (active); with HT29 colon it was 8.95% (active); in the assay on SNB-75 CNS, 83.8%; in the assay on SNB-19 CNS it was 84%; with U251 CNS, 80%; in the assay with PC-3 prostate, 81.4%. The growth is 90.9% with SK-MEL-5 melanoma; 73.5% with UACC-62 melanoma; 8.81% (active) in the assay with LOX IMVI melanoma; 91.5% in the assay with SK-MEL-28 melanoma; 97.4% with SK-MEL-2 melanoma; 87.6% with EKVX NSCLC. Also, the growth in the assay with SN12C renal was 26.3%; in the assay with UO-31 renal, 39.3%; with TK-10 renal, 113%; with ACHN renal, 48.7%; in the assay with A498 renal, 88.4%; in the assay with CCRF-CEM leukemia, 8.94% (active). In the assay with MOLT-4 leukemia, the growth was 3.78% (active).
`Cc1cc2c(-c3nc4ccccc4[nH]3)c(O)c(O)cc2c(O)c1-c1c(C)cc2c(-c3nc4ccccc4[nH]3)c(O)c(O)cc2c1O`: the growth with HCT-15 colon is 11.9%; in the assay with HT29 colon, 10.5%; with SNB-75 CNS, 5.43% (active); in the assay with SNB-19 CNS it was 7.78% (active); with U251 CNS, -58.7% (active); in the assay with PC-3 prostate, 6.02% (active). Further, the growth was -8.04% (active) in the assay on SK-MEL-5 melanoma; -16.6% (active) with UACC-62 melanoma; -26.5% (active) with LOX IMVI melanoma; 19.8% in the assay with SK-MEL-28 melanoma; 7.6% (active) in the assay on SK-MEL-2 melanoma; 8.33% (active) in the assay on EKVX NSCLC. Further, the growth is 9.17% (active) with SN12C renal; -30.6% (active) in the assay on UO-31 renal; -6.24% (active) in the assay with TK-10 renal; 1.78% (active) in the assay with ACHN renal; -3.57% (active) with A498 renal; 3.98% (active) in the assay with CCRF-CEM leukemia. The growth in the assay with MOLT-4 leukemia is 2.22% (active).
Regarding `C=CCSc1nnc(COc2ccc3c(C)c(Cc4ccccc4)c(=O)oc3c2C)o1`, the growth with HCT-15 colon is 104%; in the assay on HT29 colon, 98.3%; in the assay on SNB-75 CNS, 89.1%; with SNB-19 CNS, 93.4%; in the assay on U251 CNS it was 99%; with PC-3 prostate, 93.2%. In addition, the growth was 101% with SK-MEL-5 melanoma; 92.4% in the assay on UACC-62 melanoma; 97.6% in the assay on LOX IMVI melanoma; 117% in the assay with SK-MEL-28 melanoma; 95.9% with SK-MEL-2 melanoma; 108% with EKVX NSCLC. Further, the growth was 95.2% in the assay with SN12C renal; 80% in the assay with UO-31 renal; 109% in the assay with TK-10 renal; 97.5% in the assay on ACHN renal; 110% with A498 renal; 95.1% in the assay on CCRF-CEM leukemia. For the same compound, in the assay on MOLT-4 leukemia, the growth is 96%.
With `CCOC(=O)C1C(=O)C(=O)N(C(C)C)C1C(=O)OCC` (configuration not stated), the growth with HCT-15 colon was 94.1%; in the assay with HT29 colon, 98.2%; in the assay with SNB-75 CNS, 85.9%; in the assay on SNB-19 CNS it was 97.3%; in the assay with U251 CNS, 107%; in the assay with PC-3 prostate, 97.8%. The growth with SK-MEL-5 melanoma was 103%; in the assay with UACC-62 melanoma it was 96.4%; in the assay with LOX IMVI melanoma it was 102%; in the assay on SK-MEL-28 melanoma it was 108%; in the assay with SK-MEL-2 melanoma it was 113%; with EKVX NSCLC it was 106%. In addition, the growth with SN12C renal is 94.4%; with UO-31 renal it was 86.2%; with TK-10 renal, 99.1%; with ACHN renal it was 94.3%; in the assay on CAKI-1 renal, 105%; in the assay with CCRF-CEM leukemia it was 110%. For the same compound, in the assay with MOLT-4 leukemia, the growth was 122%.
As to `C[C@@H](c1ccc2c(c1)[nH]c1ccc(Cl)cc12)c1nc2ccc(Cl)cc2[nH]1`, the growth is 90.1% with HCT-15 colon; 97.2% in the assay on HT29 colon; 74.2% in the assay with SNB-75 CNS; 91.7% in the assay with SNB-19 CNS; 92.1% with U251 CNS; 84.4% in the assay on PC-3 prostate. In addition, the growth is 95% in the assay with SK-MEL-5 melanoma; 76.6% in the assay with UACC-62 melanoma; 85.4% in the assay with LOX IMVI melanoma; 99.8% in the assay on SK-MEL-28 melanoma; 106% in the assay on SK-MEL-2 melanoma; 75.5% in the assay with EKVX NSCLC. Besides, the growth is 80.6% in the assay on SN12C renal; 58% in the assay with UO-31 renal; 85.6% in the assay on TK-10 renal; 79.6% in the assay with ACHN renal; 99.7% with A498 renal; 16.6% with CCRF-CEM leukemia. For the same compound, the growth in the assay with MOLT-4 leukemia was 49.4%.
